The list is not random: actives were taken first. Their share in the collection is about 3.5%.
Bead autofluor = flagged as autofluorescent in microsphere protease counterscreen. fluorescence intensity (no concentration beside the values). 3.1% of 360,000 active. compound autofluorescence counterscreen, microsphere flow cytometry; active compounds read high; in the data active means fluorescence intensity above about 16000; inconclusive means no clear call, values can overlap the other calls
BJeLR lethal = kills HRASV12-expressing BJeLR cells | 0.17% of 300,000 active | inhibition, % (test concentration not listed) | BJeLR (HRASV12) viability, CellTiter-Glo ATP luminescence, 48 h; in the data active means inhibition above about 50%; inconclusive means no clear call, values can overlap the other calls
BoNT A protease = BoNT A light chain protease inhibition. multiplex microsphere protease substrate cleavage, flow cytometry. inhibition, % at 10 µM. 0.17% of 360,000 active; further: plate controls were buffer without enzyme for full effect and enzyme alone for no effect
BoNT F protease = inhibitors of Botulinum neurotoxin F light chain protease. inhibition, % at 10 µM. Multiplex microsphere protease cleavage assay, flow cytometry. 0.22% of 360,000 active. AID 588497; in the data active means inhibition above about 35%, passing the limit was not always enough; inconclusive means no clear call, values can overlap the other calls; further: plate controls were buffer without enzyme for full effect and enzyme alone for no effect
Anthrax LF inh2 = inhibitors of Bacillus anthracis lethal factor protease | 0.12% of 360,000 active | multiplex microsphere protease cleavage assay, LF | inhibition, % at 10 µM | P15917 | AID 588501; further: plate controls were buffer without enzyme for full effect and enzyme alone for no effect
Starred values were filed as active, the others as inactive. Unless noted, no stated cut-off is given here; in the data, active means inhibition above about 30%; inconclusive means no clear call, values can overlap the other calls; inactive means below that.

CCCSc1nc(O)c(CC)c(=O)n1C(C)CC (configuration not stated) was read as Bead autofluor 19471*, BJeLR lethal 10, BoNT A protease inconclusive, BoNT F protease 11 and Anthrax LF inh2 -9.
Screening N#Cc1c(NC(=S)NC(=O)c2ccccc2)sc2c1CCN(CCc1ccccc1)C2 returned BJeLR lethal 3.
CCCNC(=S)Nc1ccc(Oc2ccccc2)cc1 was read as Bead autofluor 20489*, BJeLR lethal -4, BoNT A protease 0, BoNT F protease -3 and Anthrax LF inh2 -2.
Screening COC(CNC(=O)c1ccc2c(c1)nc(C)n2-c1cccc(F)c1)OC returned Bead autofluor 21945*, BJeLR lethal 1, BoNT A protease -5, BoNT F protease -4 and Anthrax LF inh2 1.
COc1ccc(OC)c(/C=C2/Sc3ccccc3C2=O)c1 was read as Bead autofluor 7168, BJeLR lethal 6, BoNT A protease 7, BoNT F protease 13 and Anthrax LF inh2 3.
For CCCN(CC(=O)Nc1ccccc1OC)Cc1c(O)ccc2ccccc12 the results were Bead autofluor 3679, BJeLR lethal -19, BoNT A protease -2, BoNT F protease 9 and Anthrax LF inh2 -1.
`CCOC(=O)c1ccc(-n2c(N)c(C(=O)NCc3ccco3)sc2=S)cc1` gave Bead autofluor 23235*, BJeLR lethal -8, BoNT A protease 2, BoNT F protease 0 and Anthrax LF inh2 -1.
For O=C(Nc1nc(-c2ccccc2)ns1)c1cccs1 the results were Bead autofluor 22042*, BJeLR lethal 18, BoNT A protease -5, BoNT F protease -6 and Anthrax LF inh2 -1.
Cc1c(CC(=O)O)c(=O)oc2cc(OCc3ccc(F)cc3F)ccc12 was read as Bead autofluor 4102, BJeLR lethal -12, BoNT A protease 0, BoNT F protease 3 and Anthrax LF inh2 -15.
`Cc1ccc2nc(CN(C)C(=O)[C@H]3O[C@@H](n4ccc(N)nc4=O)[C@H](O)[C@@H]3O)[nH]c2c1` gave Bead autofluor 6000, BoNT A protease 0, BoNT F protease -1 and Anthrax LF inh2 0.
Screening CCNC(=O)n1cc(-n2cncn2)c(-c2ccc(Cl)cc2)n1 returned Bead autofluor 2026, BJeLR lethal -2, BoNT A protease 1, BoNT F protease 1 and Anthrax LF inh2 2.
For Cc1cc(N2C(=O)C(O)=C(C(=O)c3cccs3)C2c2ccc(F)cc2)no1 (configuration not stated) the results were Bead autofluor 5894, BJeLR lethal 4, BoNT A protease 0, BoNT F protease -2 and Anthrax LF inh2 -6.
CCSc1cc(C)nc2c(-c3ccc(Cl)cc3)c(C)nn12 was read as Bead autofluor 20908*, BJeLR lethal 21, BoNT A protease -3, BoNT F protease -4 and Anthrax LF inh2 1.
Screening CC(C)c1ccc(C2N3CC4([N+](=O)[O-])CN2CC([N+](=O)[O-])(C3)C4(C)C)cc1 (configuration not stated) returned Bead autofluor 2390, BJeLR lethal -1, BoNT A protease 0, BoNT F protease 1 and Anthrax LF inh2 -3.
`CC(C)CC(=O)OCc1cn(-c2ccccc2)nn1` gave Bead autofluor 21300*, BJeLR lethal 7, BoNT A protease -5, BoNT F protease -7 and Anthrax LF inh2 0.
For COC(=O)C(C)n1nc(C)n(-c2ccc(C)cc2)c1=O (configuration not stated) the results were Bead autofluor 22187*, BJeLR lethal -4, BoNT A protease 2, BoNT F protease 4 and Anthrax LF inh2 -2.
`CC(OC1=CC(=O)CCC1)C(=O)c1ccccc1` (configuration not stated) gave Bead autofluor 20377*, BJeLR lethal 6, BoNT A protease 2, BoNT F protease 3 and Anthrax LF inh2 0.
`CCCNC(=O)C1(C)CCCN(Cc2ccccc2C#N)C1` (configuration not stated) gave Bead autofluor 3737, BoNT A protease 0, BoNT F protease -6 and Anthrax LF inh2 -7.
`CC[n+]1c(/C=C/N(C)c2ccccc2)n(-c2ccccc2)c2ccc(-c3nc4ccccc4s3)cc21` gave Bead autofluor 6076, BJeLR lethal 91*, BoNT A protease 18, BoNT F protease 17 and Anthrax LF inh2 8.
`O=C1CCOc2cc(OCc3ccccc3)ccc21` gave Bead autofluor 21171*, BJeLR lethal -2, BoNT A protease -4, BoNT F protease -6 and Anthrax LF inh2 1.

Assay outcomes (PubChem BioAssay)
